# Reference: PubChem BioAssay (Tox21)
# Several values for one entry are separate records, joined by “and”; a condition that tells them apart may be missing. Equal values may be shown once. Records with an inconclusive call do not appear. A call without a number means that no potency is given here. Activity calls are given as the source filed them. Calls follow the shape of the dose curve; as a rule, active = well fitted inhibition curve with a large enough effect in the repeat runs; inconclusive = weak or mixed curves; inactive = flat fitted curve, though single readings scatter.
# Test: qHTS assay to identify small molecule HDAC inhibitors (AID 1259364); also: nearly all actives have a fitted effect of over 45% in size
# Conditions: HCT-116 HDAC-Glo I/II luminescence, 2 h; series mostly up to 92.4 µM
# Description: U.S. Tox21 Program National Center for Advancing Translational Sciences [NCATS] NIH Chemical Genomics Center [NCGC] U.S. Environmental Protection Agency [EPA] National Institutes of Environmental Health Sciences [NIEHS] National Toxicology Program [NTP] U.S. Food and Drug Administration [FDA] Tox21 Assay Overview: Histone deacetylases (HDACs) are a group of epigenetic enzymes that regulate gene expression by histone deacetylation. HDACs are capable of introducing epigenetic modifications and such aberrations contribute to the onset and progression of several human diseases, thus making HDACs a popular therapeutic target. For identifying endogenous class I/II HDAC inhibitors a homogenous, luminogenic HDAC I/II cell based assay was used to measure the relative activity of class I and II HDACs from cells. Wild type HCT-116 cells were used to screen Tox21 libraries for identifying class I/II HDAC inhibitors.
# Tox21 Assay Protocol Summary: HCT-116 cells were dispensed at 1,500 per well in 5uL of culture medium into white solid bottom 1536-well plates (Greiner Bio-One, Monroe, NC) using a Multidrop Combi (Thermo Scientific, Waltham, MA) dispenser. The assay plates were incubated at 37 C and 5% CO2 for an overnight, and then 23nL of compounds dissolved in DMSO and positive control were transferred using a Pintool station (Wako, San Diego, CA). The assay plates were incubated at 37C and 5% CO2 for 2hr. After compound treatment, 4uL of HDAC-Glo reagent (Promega Corporation, Madison, WI) was added to each well of the assay plates using Flying Reagent Dispenser (FRD, Aurora Discovery, San Diego, CA) and incubated the assay plates at room temperature for 30min. The luminescence signal was quantified using a ViewLux plate reader (Perkin Elmer, Shelton, CT).
# Potency is read from the fitted curve at half-maximal effect.
row,SMILES,Potency
1,CCCCC(CC)COP(=O)(OCC(CC)CCCC)OCC(CC)CCCC (stereo not given),inactive
2,CN(C)C(=N)N=C(N)N,inactive
3,Cc1c(C(N)=O)cc([N+](=O)[O-])cc1[N+](=O)[O-],inactive
4,COC(=O)c1ccccc1,inactive
5,CCOC(=O)C(C#N)=C(c1ccccc1)c1ccccc1,inactive
6,COc1cc([C@@H]2c3cc4c(cc3[C@H](O)[C@H]3COC(=O)[C@H]23)OCO4)cc(OC)c1OC,inactive
7,CC(=O)C1(C)CC2=C(CCCC2(C)C)CC1C (stereo not given),inactive
8,O=C(/C=C/C=C/c1ccc2c(c1)OCO2)N1CCCCC1,9.71 µM (active) and 8.63 µM (active)
9,CN(C)CCN(Cc1cccs1)c1ccccn1,inactive
10,CC(=O)Oc1ccccc1C(=O)Nc1ncc([N+](=O)[O-])s1,197 nM (active) and 473 nM (active)
11,C#C[C@]1(O)CC[C@H]2[C@@H]3CCc4cc(OC)ccc4[C@H]3CC[C@@]21C,inactive
12,CC(C)=CCCC(C)CCO (stereo not given),inactive
13,NNc1ccc(C(=O)O)cc1,2.47 µM (active) and 6.93 µM (active)
14,Cc1cccc([N+](=O)[O-])c1C,inactive
15,O=C(/C=C/c1ccccc1)OCc1ccccc1,inactive
16,CN(C)c1nc(N(C)C)nc(N(C)C)n1,inactive
17,Cn1cnc([N+](=O)[O-])c1Sc1ncnc2nc[nH]c12,inactive
18,O=C(COc1ccc(Cl)cc1)N1CCN(Cc2ccc3c(c2)OCO3)CC1,inactive
19,O=C(O)c1ccccc1Nc1cccc(C(F)(F)F)c1,48.6 µM (active)
20,O=CCc1ccccc1,inactive

row,SMILES,Potency
1,S=C(NC1CCCCC1)NC1CCCCC1,inactive
2,C[C@]12CCC(=O)C=C1CC[C@@H]1[C@@H]2C(=O)C[C@@]2(C)[C@H]1CC[C@]2(O)C(=O)CO,inactive
3,Clc1nc(Cl)c(Cl)c(Cl)c1Cl,inactive
4,COC(C)COC(C)COC(C)CO (stereo not given),inactive
5,c1ccc2cc(Nc3ccc(Nc4ccc5ccccc5c4)cc3)ccc2c1,inactive
6,COc1ccc(C(=O)CC(=O)c2ccc(C(C)(C)C)cc2)cc1,inactive
7,CC(C(=O)O)c1cccc(C(=O)c2ccccc2)c1 (stereo not given),inactive
8,Cc1ncc[nH]1,inactive
9,CC(=O)c1ccccn1,inactive
10,O=C(c1ccccc1)c1ccccc1O,inactive
11,O=CCCCC=O,inactive
12,Cc1ccc2c(n1)Oc1ccc(C(C)C(=O)OCC(=O)N(C)C)cc1C2 (stereo not given),11.9 µM (active) and 9.44 µM (active)
13,CC(C)=CCC/C(C)=C\CO,inactive
14,CCCCNS(=O)(=O)c1ccccc1,inactive
15,O=C=Nc1ccc(Cc2ccc(N=C=O)cc2)cc1,inactive
16,CNCCCC12CCC(c3ccccc31)c1ccccc12,inactive
17,O=c1oc(=O)c2cc3c(=O)oc(=O)c3cc12,inactive
18,O=C(c1ccccc1)c1ccc(O)cc1O,inactive
19,c1ccc2c(c1)Oc1ccccc1S2,inactive
20,Nc1ccc(Cl)cc1Cl,inactive
